# Results reported in the supplement of paper PMC6555819.
# Key:
# Test in all cases: PBM binding z-score (relative to random genomic background probes); higher = stronger binding; sequences stand for … in GC…GCGATTGACAGCGTAGAATGAAGG
# [1] = system: FXR:RXRa (NR concentration 270 nM, RXRa partner concentration 90 nM)
# Procedure, shortened: (§1)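 Each nuclear receptor dimer, without ligand, was incubated for 1 h on custom Agilent 4×180K protein-binding microarrays. Binding was detected with antibodies against each partner (one per run), and scanned fluorescence was regression-normalized. The binding z-scores are referenced to random human genomic background probes.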
# [2] = system: LXRa:RXRa (NR concentration 270 nM, RXRa partner concentration 90 nM)
# Procedure, shortened: as §1
# [3] = system: LXRa homodimer (NR concentration 270 nM)
# Procedure, shortened: as §1
# [4] = system: LXRb:RXRa (NR concentration 270 nM, RXRa partner concentration 90 nM)
# Procedure, shortened: as §1
# [5] = system: LXRb homodimer (NR concentration 270 nM)
# Procedure, shortened: as §1
# [6] = system: PPARa:RXRa (NR concentration 270 nM, RXRa partner concentration 90 nM)
# Procedure, shortened: as §1
# [7] = system: PPARg:RXRa (NR concentration 180 nM, RXRa partner concentration 90 nM)
# Procedure, shortened: as §1
# [8] = system: PPARg:RXRa 270nM:90nM, anti-RXR (NR concentration 270 nM, RXRa partner concentration 90 nM)
# Procedure, shortened: as §1
# [9] = system: PPARg:RXRa 30nM:10nM, anti-RXR (NR concentration 30 nM, RXRa partner concentration 10 nM)
# Procedure, shortened: as §1
# [10] = system: PPARg:RXRa 90nM:30nM, anti-RXR (NR concentration 90 nM, RXRa partner concentration 30 nM)
# Procedure, shortened: as §1
# [11] = system: PPARg:RXRa DBDmut IVT, anti-RXR (DBD mutation: RXRa K156A/R161A, NR concentration 270 nM, RXRa partner concentration 90 nM)
# Procedure, shortened: as §1
# [12] = system: PPARg:RXRa IVT, anti-PPARg (NR concentration 270 nM, RXRa partner concentration 90 nM)
# Procedure, shortened: as §1
# [13] = system: PPARg DBDmut:RXRa IVT, anti-PPARg (DBD mutation: PPARg1 K132A/R137A, NR concentration 270 nM, RXRa partner concentration 90 nM)
# Procedure, shortened: as §1
# [14] = system: PPARg DBDmut IVT, anti-PPARg (DBD mutation: PPARg1 K132A/R137A, NR concentration 270 nM)
# Procedure, shortened: as §1
# [15] = system: PPARg homodimer (NR concentration 180 nM)
# Procedure, shortened: as §1
# [16] = system: PXR:RXRa (NR concentration 270 nM, RXRa partner concentration 90 nM)
# Procedure, shortened: as §1
# [17] = system: PXR homodimer (NR concentration 270 nM)
# Procedure, shortened: as §1
# [18] = system: RARa:RXR (NR concentration 270 nM, RXRa partner concentration 90 nM)
# Procedure, shortened: as §1
# [19] = system: RARa homodimer (NR concentration 270 nM)
# Procedure, shortened: as §1
# [20] = system: RARb:RXRa (NR concentration 270 nM, RXRa partner concentration 90 nM)
# Procedure, shortened: as §1
Sequence,PBM binding z-score [1],PBM binding z-score [2],PBM binding z-score [3],PBM binding z-score [4],PBM binding z-score [5],PBM binding z-score [6],PBM binding z-score [7],PBM binding z-score [8],PBM binding z-score [9],PBM binding z-score [10],PBM binding z-score [11],PBM binding z-score [12],PBM binding z-score [13],PBM binding z-score [14],PBM binding z-score [15],PBM binding z-score [16],PBM binding z-score [17],PBM binding z-score [18],PBM binding z-score [19],PBM binding z-score [20]
CCGAGTCGGTTATGGGGCATTCAGGCAACGGTGA,-0.323,-0.235,-0.49,-0.14,-0.656,0.438,0.463,1.66,-0.306,0.771,0.293,0.608,-1.56,-1.49,0.196,-0.541,-0.48,-0.567,-0.241,0.404
CAAACTAAGTCAAGAGGTCAAAGTCCGCTTCCCG,5.6,5.87,5.56,5.06,1.95,5.52,4.19,5.54,2.73,4.86,2.44,3.45,0.624,0.834,4.63,5.85,2.97,6.57,2,4.35
CGTCCAAGCTCAAGGTCAGTGAAAGAGACTCGAA,1.45,1.33,0.213,1.25,-0.283,1.93,0.495,1.14,0.132,0.792,-0.0335,0.547,-0.701,-0.496,1.59,1.51,0.437,1.86,0.0805,3.43
ACAGACAGGTGATGAAGGTGACTCAGGCTATCAT,0.202,0.0616,-0.267,0.143,-0.348,0.764,0.82,0.457,-0.1,0.274,0.111,0.845,0.651,0.382,0.791,0.114,0.191,0.48,0.471,0.728
AGAATGAGGTTACCAAAGACCAGGGAAACGCTTG,1.97,4.34,-0.091,1.87,-0.385,3.27,2.53,2.62,0.863,1.86,3.86,3.33,0.85,0.62,0.291,1.22,-0.349,2.06,-0.134,2.11
ACTTACGGGTCAACGAGGTTATGGCACGCGTATA,7.06,5.06,0.89,4.51,0.72,5.54,5.52,5.67,2.05,3.95,3.48,4.51,1.34,0.297,3.2,5.1,2.74,5.52,0.8,4.32
GTACCGAGGTGAATAGGTCGTTGATGAGTAGGCG,1.03,0.978,-0.306,0.874,-0.778,2.68,1.86,2.13,0.147,0.886,1.68,2.73,-0.652,-0.0941,1.09,0.905,-0.18,2.02,-0.153,2.03
TCTATTAGTTGGAGGGCAACCGACGAGTCCGTTT,0.6,1.06,0.645,0.855,0.753,0.93,-0.158,1.88,3.25,2.33,1.97,0.996,0.0745,-0.289,1.04,1.08,1.11,0.737,0.176,1.35
TCTATTAGTTGAAGAGCAACCGACGAGTCCGTTT,0.119,0.663,-0.0692,0.436,0.0793,0.395,-0.0464,1.45,3.13,2.28,2.11,-0.0307,-0.198,0.372,0.184,0.265,0.467,-0.0573,0.544,0.129
GCTTACGGGTCAAAGGTTATACCATGAATAGAAT,7.48,5.87,0.778,5.87,0.759,7.21,11.2,9.29,9.29,10.3,4.59,6.16,1.82,1.93,2.73,6.11,0.691,8.2,0.701,4.64
ACAGACAGGTAAGTGAAGGTAACTCAGCTGGACG,0.106,0.0707,-0.103,-0.313,-0.579,-0.355,0.687,-0.165,-0.141,-0.389,-0.107,0.305,0.744,-0.0686,-0.111,-0.306,0.283,-0.575,0.213,0.109
CCTCCTGGGCCATTCAGAGGTCATTGATCATATG,2.62,4.24,6.14,3.46,-0.028,3.23,0.59,1.78,0.334,0.958,0.035,1.4,-0.946,-1.05,2.13,4.87,2.7,4.93,0.138,3.04
TCTTGGAGATCAGCAGGTTAAGAAAGCTGGCCAA,0.173,-0.0127,-0.38,0.0269,-0.539,0.752,-0.546,0.883,2.2,1.52,1.35,-0.4,-0.469,-0.467,-0.281,0.203,-0.366,0.266,0.00806,0.0526
CAAACTAGGTCACGAAAGGTCGAAGTCGAATGAC,5.94,6.62,2.69,5.17,0.867,6.03,9.65,7.81,5.91,8.11,8.79,9.21,6.19,3.15,3.9,5.95,1,5.45,1.66,4.86
CTCGAAAGGTCGGGCTCAGGTGAGTATACCAAAC,3.1,2.11,-0.238,1.9,0.116,3.25,0.671,1.88,-0.168,0.853,0.601,1.13,0.0395,-0.176,1.13,1.64,-0.297,2.71,0.232,3.36
TTACCAAGGTGAGGTGAGGTCGTTGATCCAACTC,2.75,1.64,-0.251,1.2,-0.802,2.03,0.585,1.25,0.427,0.705,1.36,2.9,-0.05,-0.0548,0.645,4.64,0.773,2.2,-0.25,1.93
AGCATGAGGTTAAGATCAGGGAAACAGAATACAT,1.97,2.02,0.07,1.75,0.151,3.06,1.14,1.04,0.357,0.819,0.0322,0.624,0.52,-0.142,0.333,1.23,0.477,2.07,0.813,2.02
TCTCGGAGGACACGACGGTCAGAGCTTTCCAGAG,0.205,0.0184,-0.415,-0.277,-1.16,0.197,-0.0353,0.515,1.6,1.3,1.2,0.00965,-1.14,-0.952,-0.596,-0.328,-0.626,-0.317,-0.599,1.91
CAAATTAGGTCACGAAAGGTCAAAGTCGAATGAC,7.62,8.19,7.52,7.45,3.07,6.87,10.1,8.6,6.67,8.69,8.68,8.9,4.28,2.39,5.32,7.26,2.64,7.69,3.07,5.8
CAGCCTAGGTCAGTGCCAGTATAGGAGGAACGTT,0.914,0.456,-0.00279,0.349,-0.648,1.17,0.469,0.475,-0.196,0.0661,1.7,1.05,-1.18,-1.02,0.587,-0.0213,-0.197,0.516,-0.0242,3.17
TCTTGTCGATCAAAGGTTAAGAAAGCCGAAGCCT,1.41,1.95,0.175,1.9,0.245,3.76,5.79,6.32,5.47,6.64,1.37,2.3,-0.0137,0.486,0.668,1.62,-0.394,2.19,-0.0364,1.91
CCTACTGGGCCAAGGTCAATGATCAGTCAAAGCA,2.52,2.33,0.441,2.32,-0.518,3.85,4.03,4.33,2.07,3.39,3.63,4.57,-0.437,-1.01,1.4,2.51,0.323,2.81,0.147,3.27
GGTACAGGGTCAGCTAGAGGCCAGAGTATGGAAA,4.99,2.87,-0.106,2.67,-0.0836,4.62,4.12,3.78,0.502,2.27,0.482,2.29,0.521,-0.216,2.93,3.37,0.15,4.88,0.0993,4.22
AGATGTAGGTTACATCCGGGTCATTCAGGCTATG,2.09,4.32,0.937,2.54,0.043,4.14,5.05,4.32,1.77,3.53,7,7.07,0.707,1.29,1.58,3.72,2.06,3.68,-0.0966,2.24
GGAACTAGGGCATTCGAGTTGATAGCATGGCGAT,0.225,0.214,-0.0911,-0.433,-0.474,2.54,3.49,3.04,0.86,1.91,7.47,7.05,0.246,1.27,0.796,1.44,-0.109,0.587,-0.515,0.965
CCGGCTAGGTCAATGGTCAGCTAAAGCAGCTCGC,3.18,1.98,-0.137,1.48,-0.304,2.91,3.63,4.32,1.63,4.03,3.12,2.61,-1.05,-0.801,0.684,0.817,-0.491,1.75,0.248,3.8
TTACCAAGTTGAGCTGAGGTCGTTGATCCAACTC,0.614,0.638,-0.367,0.536,-0.873,1.03,-0.512,0.423,0.243,-0.0903,-0.673,0.221,-0.252,-0.114,-0.328,3.88,0.614,1.76,-0.601,0.659
CGTCCAAGGTCAATGCTAGGGCAGTGAAAGCATT,6.49,4.8,0.528,3.57,0.446,5.03,3.68,4.65,1.05,3.08,2.64,3.52,0.232,-0.81,2.06,3.68,0.492,4.3,-0.245,5.2
